From ChEMBL document CHEMBL3988442, “University of Dundee, Small-Polar-MMV Screening Library” (2021) come the findings set out here.

SMILES strings stand for the structures. About 13,000 (27%) of roughly 48,000 compounds showed an effect of 50% or more. This is one part of the list.

The test has as its system Wolbachia pipientis. The test is described as follows: Anti-Wolbachia Cell-Based Screen. It counts as functional. The arrangement: scale not given: in the data most compounds retested in dose-response had high values. Particulars: 5 µM.
On to `Cn1cccc1C(=O)N1CCN(CC2CC2)c2ncccc2C1`, for which the “Percent Effect” value turned out to be -25.73%.

As for `CN(CC(=O)N1CCC(C(O)c2ccccc2)CC1)c1cnccn1` (configuration not stated), the “Percent Effect” value is -4.983%.

`O=C1CC(Cc2ccc(NC(=O)c3cccc(F)c3)cc2)C(=O)N1` (configuration not stated): the “Percent Effect” value was -11.36%.

As to `CCn1cc(S(=O)(=O)N2CCCCCC2c2cc(C)no2)cn1` (configuration not stated), the “Percent Effect” value is on record as 176.5%.

With `NC(=O)CCC(=O)N1CCc2[nH]nc(-c3ccc4c(c3)OCO4)c2C1`, the “Percent Effect” value is -2.811%.

In the case of `CC(=O)Nc1ccc(S(=O)(=O)NC(=O)CCC2CCCO2)cc1` (configuration not stated), the “Percent Effect” value turned out to be -4.56%.

Consider `CCOCCN1CCN(CC(=O)NC2(C#N)CCCC2)CC1C` (configuration not stated), for which the “Percent Effect” value is recorded as 0.8038%.

For the compound `CC1CCCN1C1CCN(C(=O)c2cccc(F)c2)CC1` (configuration not stated), the “Percent Effect” value is recorded as 1.778%.

Turning to `Cc1nc[nH]c1CN1CCOC(c2ccc(Cl)c(Cl)c2)C1` (configuration not stated), the “Percent Effect” value came to 1.288%.

On to `COc1ccc(S(=O)(=O)N2CCC(S(C)(=O)=O)CC2)cc1C`, for which the “Percent Effect” value is on record as -19.61%.

For the compound `COc1ccc(Cl)cc1-n1nc(C2CCCC2)nc1Cn1cnnn1`, the “Percent Effect” value is given as -18.77%.

Take `COc1cccc2cc(CNC(=O)N3CCCC(O)C3)oc12` (configuration not stated): the “Percent Effect” value was found to be -11.96%.

As for `CC1CN(Cc2cccc(C#N)c2)CCN1c1ccc2nncn2n1` (configuration not stated), the “Percent Effect” value is -2.779%.

Take `CC1CN(C(=O)C2(c3cccc(F)c3)CCOCC2)CCO1` (configuration not stated): the “Percent Effect” value is recorded as -11.59%.

With `COCCCSc1ccc(NC(=O)Nc2cn[nH]c2)cc1`, the “Percent Effect” value is 3.134%.

With `Cc1cccc(-c2noc(CN3CCn4c(nnc4C4CC4)C3)n2)c1`, the “Percent Effect” value is -14.41%.

On to `CCOCC(O)CN1CCN(C(=O)c2ccsc2)CC1` (configuration not stated), for which the “Percent Effect” value is -6.282%.

Consider `CN(Cc1noc2c1CCCC2)C(=O)C1Cc2ccccc2CN1C` (configuration not stated), for which the “Percent Effect” value is on record as 9.151%.

As to `CN(C)CCN1CCOCC2(CCCN(C(=O)c3ccoc3)C2)C1.O=C(O)C(F)(F)F.O=C(O)C(F)(F)F` (configuration not stated), the “Percent Effect” value is reported as -7.918%.

Regarding `CCOc1ccc(C(=O)N2CCCC(n3ccnc3C)C2)cc1OC` (configuration not stated), the “Percent Effect” value is given as 91.57%.

For the compound `O=C(NC1CCCN(CCCc2ccccc2)C1)c1ccc(Cl)s1` (configuration not stated), the “Percent Effect” value was found to be 85.82%.

For the compound `O=C(CCc1cscn1)N1CCCC(n2ccnc2)C1` (configuration not stated), the “Percent Effect” value was -7.112%.

`CN(C)C(=O)COC[C@]12COC[C@H]1CN(Cc1ccco1)C2.O=C(O)C(F)(F)F`: the “Percent Effect” value was 94.75%.

As to `Cc1c[nH]c(C2CCCN(Cc3ccccc3C(=O)O)C2)n1.O=CO` (configuration not stated), the “Percent Effect” value is 102.4%.

As to `COc1cccc(C(C)N2CCN(S(=O)(=O)CCCF)CC2)c1` (configuration not stated), the “Percent Effect” value is listed as 11.55%.

As for `O=C(O)c1nc(SCc2ccccc2)ncc1Br`, the “Percent Effect” value stood at 220.2%.

In the case of `CC(CCc1ccccc1)NC(=O)Nc1cnn(CC(N)=O)c1` (configuration not stated), the “Percent Effect” value is on record as -0.3012%.

Turning to `O=C1CC2(CCN(C(=O)c3cccc(Cl)c3)CC2)CN1`, the “Percent Effect” value was -6.217%.

Consider `c1cncc(CN2CCC(c3ccnc4nccn34)C2)c1` (configuration not stated), for which the “Percent Effect” value came to 122.6%.

In the case of `CCCc1nn(Cc2csc(CC)n2)c(=O)o1`, the “Percent Effect” value is on record as 0.8831%.

Turning to `c1ccc(COC[C@]23COC[C@H]2CN(c2ncccn2)C3)nc1`, the “Percent Effect” value was found to be 107.1%.

Regarding `Cn1ccnc1COc1ccc(CSc2nnnn2C)cc1`, the “Percent Effect” value is given as 6.685%.

Regarding `CN(Cc1cn2c(n1)CN(C(=O)c1ccc[nH]1)CC2)Cc1ccco1.O=C(O)C(F)(F)F`, the “Percent Effect” value is listed as -0.5876%.

For the compound `NC(=O)C(NC1CCN(CC2CCCCC2)CC1)c1ccccc1` (configuration not stated), the “Percent Effect” value is reported as -8.499%.

As for `Cc1nc(Nc2ccccn2)cc(N2CCN(S(C)(=O)=O)CC2)n1`, the “Percent Effect” value came to -12.78%.

Turning to `NS(=O)(=O)CCCC(=O)N1CCC2(CC1)c1ccccc1CC2O` (configuration not stated), the “Percent Effect” value was determined as -16.64%.

Take `Cc1nn(C)c(N(C)C)c1CNC(C)COc1ccc(F)cc1F` (configuration not stated): the “Percent Effect” value came out at 105.9%.

For the compound `CCn1ncc(Br)c1CN(C)S(=O)(=O)c1ccc(C)cc1`, the “Percent Effect” value was 6.609%.

As to `CSc1ccc(NC(=O)COCc2ccccc2)nc1`, the “Percent Effect” value is reported as -20.64%.

For the compound `CCc1noc(CCC(=O)N2CCC(c3ccn[nH]3)C2)n1` (configuration not stated), the “Percent Effect” value turned out to be 80.59%.

For the compound `CN(CCc1ncnn1C1Cc2ccccc2C1)C1CCS(=O)(=O)C1` (configuration not stated), the “Percent Effect” value is recorded as 86.57%.

As to `O=C(NCC1(O)CCCCC1)c1coc(COc2cccc(F)c2)n1`, the “Percent Effect” value is on record as -6.674%.

For the compound `CCCN(CC)C(=O)c1cc(Cn2c(C)nc3ccccc32)[nH]n1`, the “Percent Effect” value stood at 146%.

Take `CC(CO)NCc1csc2c1CCCC2` (configuration not stated): the “Percent Effect” value is recorded as 1.325%.

With `CCOc1cncc(N(C)CC(=O)NC)n1`, the “Percent Effect” value was 3.632%.

As for `CCS(=O)(=O)CCNC(=O)c1ccc(-c2ccc(C)cc2)cc1F`, the “Percent Effect” value is -13.74%.

As to `CCC(C)NC(=O)NCc1cc2n(n1)CCCN(C1CCCCC1)C2` (configuration not stated), the “Percent Effect” value was 123%.

Regarding `CCCN1CCC(N(C)C(=O)c2cc(C)nc3cc(F)ccc23)CC1`, the “Percent Effect” value was 11.04%.

Consider `CCC(C)(NCC(=O)NC(C)C)c1nc(C)cs1` (configuration not stated), for which the “Percent Effect” value was 4.424%.

Turning to `C=C/C=c1\c(=C/C)oc2c(NCc3ccccc3)nc(CC)nc12`, the “Percent Effect” value is on record as 112.6%.

With `CN1CCCC2(CCN(C(=O)CCn3cncn3)C2)C1=O` (configuration not stated), the “Percent Effect” value was -41.8%.

As to `COc1ccccc1[C@@H]1CN(CC2CCC2)C[C@H]1C(=O)O`, the “Percent Effect” value is on record as -30.09%.

Regarding `CC1=C(C(=O)N(C)Cc2noc3c2CCCC3)C(C)NC(=O)N1` (configuration not stated), the “Percent Effect” value was 99.57%.

Take `O=C(O)[C@@H]1CN(C2CCCC2)C[C@H]1C1CC1`: the “Percent Effect” value is -8.244%.

Consider `Cn1nc2c(c1NC(=O)c1ccc(C3CCCN3C3CCC3)s1)CCC2` (configuration not stated), for which the “Percent Effect” value is reported as 91.78%.

Regarding `Cc1cc(C)n(CC(C)NCCn2nc(C)c(Cl)c2C)n1` (configuration not stated), the “Percent Effect” value stood at 9.985%.

Turning to `O=C(NCCCNCC1CNc2ccnn2C1)c1ccccc1` (configuration not stated), the “Percent Effect” value worked out at -22.14%.
